Compound activity as filed in PubChem.
A selection: hits, their analogues and other compounds. The true share with any hit is near 17%.
TGFb inhibitor = inhibitors of TGF-b signaling. 410,000 tested, 1.2% active. HepG2 CAGA-GFP TGF-b/SMAD3 reporter, GFP fluorescence, 18 h; TGF-beta stimulated, 500 pg/mL final. Potency, µM (series often up to 46.1 µM), for the others: at the top dose activity, negative = inhibition, most hits filed as inhibitors; also: % is scaled to controls: 0 for no effect and ±100 for the full control effect; nearly all actives have a fitted effect of over 65% in size
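HEPG2 CAGA-GFP cells (1000/well, DMEM with 1% FBS) were pre-incubated 2 h at 37 degrees C, given compound by pin tool, then stimulated with TGF-beta at 500 pg/mL final for 18 h before per-cell GFP fluorescence imaging.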
HepG2 tox = kills HepG2 cells in TGF-b inhibitor counter-screen | HepG2 CAGA-GFP viability, ATP luminescence, 18 h | Potency, µM (highest dose often 46.1 µM), inactives show at the highest dose activity change, negative = cytotoxicity, most hits filed as cytotoxic | 410,000 tested, 0.76% active
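CellTiter-Glo luminescence gave cytotoxicity after 18 hours at 37 degrees C. The cells were HepG2 CAGA-GFP in 1% FBS DMEM, stimulated with 500 pg/mL TGF-beta after compound addition. %Activity was normalised to no-cell wells (complete cell-killing) and DMSO (no toxicity), and curves were fitted and classified.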
DT40 TDP1 no CPT = qHTS for Inhibitors of human tyrosyl-DNA phosphodiesterase 1 (TDP1): qHTS in cells in absence of CPT | DT40 Tdp1-/- hTDP1 cells, no CPT, ATP luminescence, 48 h | Potency, µM (doses to about 46.2 µM), without a hit: at the top dose activity change, negative = growth inhibition, hits mostly inhibitors | 420,000 tested, 15% active; also: % is scaled to controls: 0 for no effect and ±100 for the full control effect; nearly all actives have a fitted effect of over 55% in size
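Seeded 400 DT40-hTDP1 cells/well (vehicle DMSO, no 20 nM CPT); pinned compounds; ≥48 hr at 37 °C; CellTiter-Glo luminescence as viability measure.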
ATXN viability = cell viability loss in ATXN counter-screen | Potency, µM (titrated, usually from 56.7 µM), hits mostly cytotoxic | 400,000 tested, 0.49% active | AID 651635 | S2 cells (HEK-293 line with an ATXN2-luciferase reporter) viability, CellTiter-Fluor protease fluorescence, 24 h; also: nearly all actives have a fitted effect of over 40% in size
ATXN2 expr inh = reduces ATXN2 reporter expression in HEK-293 cells; HEK-293 ATXN2-luciferase reporter, luminescence, 24 h; Potency, µM (series often up to 57 µM), for inactives: at the top dose activity change, negative = inhibition, most hits filed as inhibitors; 360,000 tested, 0.72% active; also: % is scaled to controls: 0 for no effect and ±100 for the full control effect; nearly all actives have a fitted effect of over 55% in size
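ATXN2-luciferase reporter cells (luciferase flanked by upstream and downstream ATXN2 gene portions) were treated 24 h at 37 °C with compounds at up to 57 uM. SteadyGlo luminescence gave expression; GF-AFC fluorescence gave viability.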
DT40 TDP1 CPT = growth inhibition of DT40 Tdp1-/-;hTDP1 cells with camptothecin (screen for TDP1 inhibitors); chicken DT40 Tdp1-/-;hTDP1 cells + 20 nM CPT, ATP luminescence, 48 h; Potency, µM (highest dose often 46.2 µM), inactives show top-dose activity change, negative = growth inhibition, usual class: inhibitors; 420,000 tested, 12% active; AID 686979; also: % is scaled to controls: 0 for no effect and ±100 for the full control effect; nearly all actives have a fitted effect of over 55% in size
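Chicken DT40 Tdp1-/- cells stably complemented with human TDP1 were seeded at 400 cells/well in medium containing 20 nM camptothecin, exposed to pin-transferred compounds, and grown at 37 °C for at least 48 hr. Viability was read as ATP luminescence.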
* = called active by the depositor; i = inactive; ? = inconclusive; · = no result given; [ ] = dose if it differs, or a comment. Calls follow the shape of the dose curve; as a rule, active = well fitted curve in the direction sought with a large enough effect; inconclusive = small, poorly fitted or top-dose-only effect, or another doubt; inactive = no such curve, though single readings can be large; an effect the other way counts as inactive or inconclusive. Potency is read from the fitted curve at half-maximal effect.

SMILES	TGFb inhibitor	HepG2 tox	DT40 TDP1 no CPT	ATXN viability	ATXN2 expr inh	DT40 TDP1 CPT
CNS(=O)(=O)c1cc(NC(=O)c2cnc(SC)n2-c2ccccc2)ccc1C	3%	-15%	15µM*	i	7%	?
Cc1ccc(N2C(=O)C(CN3CCCCC3)C2c2ccccc2)cc1 (stereo not drawn)	-5%	-10%	18µM*	i	-19%	?
c1ccc(CN2CCN(c3nc(-c4ccccc4)nc4ccccc34)CC2)cc1	5%	3%	?	?	4%	?
CC(C)(C)C1CCc2c(sc(NC(=O)Cn3nnc(-c4ccccc4F)n3)c2C#N)C1 (stereo not drawn)	-21%	-5%	-13%	i	0%	0%
CC(=O)c1ccccc1NC(=O)c1cc(S(=O)(=O)N2CCOCC2)ccc1N1CCCC1	-17%	9%	21µM*	·	·	?
CCCN(CCC)C(=O)Cn1c(=O)n(CCCCCC(=O)NCc2ccccc2Cl)c(=O)c2sccc21	28%	1%	-14%	·	·	?
Cc1cc(SCC(=O)NCC2CCCO2)nc2ccccc12 (stereo not drawn)	13%	2%	2%	i	7%	3%
O=C(Cn1ncc(Cl)c(Cl)c1=O)Nc1ccc2c(c1)OCO2	?	-39%	3.3µM*	·	?	7.3µM*
COc1cccc(C(=O)NC2CCCc3ccccc32)c1OC (stereo not drawn)	0%	-53%	23µM*	i	-4%	?
CCCOc1ccc(CNC(=O)c2[nH]c3cc(OC)ccc3c2Sc2ccccc2)cc1	-8%	-8%	?	i	0%	?
O=S(=O)(/N=C(\Sc1ccccc1)c1ccccc1)c1ccc(Cl)cc1	0%	0%	11µM*	i	-5%	13µM*
O=CC(=O)c1ccc(Cl)cc1	-28%	-29%	?	·	·	?
COc1ccc(C(CNC(=O)c2cc3ccccc3cc2OC)N2CCCC2)cc1 (stereo not drawn)	4%	-25%	?	?	-5%	?
CC(=O)c1ccc(NC(=O)CC23CC4CC(C2)CC(n2nnc(C)n2)(C4)C3)cc1	5%	6%	13µM*	i	1%	?
COc1ccc([C@@H]2[C@@H](C)N(c3ccccc3)c3ccccc3C(=O)N2Cc2ccccc2)cc1	?	-30%	16µM*	?	0%	?
Cc1ccc(NC(=O)NNS(=O)(=O)c2ccc(Br)cc2)cc1	0%	-1%	-15%	i	-1%	-4%
Cc1ccc(NC(=O)C2CCN(S(=O)(=O)c3ccc(F)cc3)CC2)cc1	6%	0%	?	?	-8%	-28%
CCN(CC)S(=O)(=O)c1ccc(Cl)c(NC(=O)COC(=O)c2c(C)noc2C)c1	5%	10%	21µM*	i	14%	?
O=c1cc(C=NNc2ccccc2)[nH]c(=O)[nH]1	-2%	-12%	2%	i	-3%	7%
Cc1csc(SCCn2c(N3CCN(c4ccccc4)CC3)nc3c2c(=O)[nH]c(=O)n3C)n1	-6%	1%	26µM*	i	-3%	16µM*
Oc1ccc(-c2nnc(SCC3CCCCC3)o2)cc1	-29%	11µM*	?	?	43%	?
O=C(CCCCC(=O)OCC1COCO1)OCC1COCO1 (stereo not drawn)	10%	0%	0%	i	-3%	-9%
Cc1cccc(CSc2nc3cccnc3n2Cc2ccc(C(=O)NCc3cccs3)cc2)c1	?	-31%	?	·	·	?
O=C1C2C3c4ccccc4C(c4ccccc43)C2c2nc3ccccc3n21 (stereo not drawn)	-6%	-24%	4.1µM*	?	-20%	4.1µM*
Cc1nnc(NCC=Cc2ccccc2)s1	4%	-1%	-5%	i	20%	0%
SMILES	TGFb inhibitor	HepG2 tox	DT40 TDP1 no CPT	ATXN viability	ATXN2 expr inh	DT40 TDP1 CPT
COc1ccccc1CNC(=O)c1ccc2c(c1)N(Cc1cc(C)ccc1C)C(=O)c1ccccc1S2	-4%	-28%	9.2µM*	·	·	9.2µM*
Cc1cccc(S(=O)(=O)NC(=O)C2(C)CCN2C(=O)Cc2ccc(C(C)(C)C)cc2)c1 (stereo not drawn)	0%	-14%	-6%	i	-3%	-18%
CCOC(=O)C1CCN(C(=O)COC(=O)c2ccc3[nH]c4c(c3c2)CCCC4)CC1	13%	-5%	12µM*	i	-1%	13µM*
CC(C)c1ccccc1NC(=S)NC(C)c1ccccc1 (stereo not drawn)	?	-29%	16µM*	i	-30%	?
Cn1c(SCc2cccc3ccccc23)nnc1-c1ccco1	-10%	-30%	?	i	5%	13µM*
FC(F)(F)c1ccc(N2CCN(c3cc(-c4ccccc4)nc4ncnn34)CC2)nc1	?	-22%	3.3µM*	i	?	3.7µM*
Cn1c2c(c(=O)n(C)c1=O)CS(=O)c1ccccc1N2 (stereo not drawn)	-13%	4%	1%	i	18%	-17%
CN(CC=CC#CC(C)(C)C)Cc1cccc2ccccc12	·	·	·	·	-15%	·
Cc1cccc(N2CCN(C(=O)c3ccc4nc[nH]c4c3)CC2)c1C	7%	-4%	?	?	-19%	12%
CC12CCC=CC1C(c1ccoc1)N(Cc1ccccc1)C2=O (stereo not drawn)	?	-33%	·	·	·	·
COc1ccc2c(c1)OCC(Cc1ccc(OC)c(OC)c1)C2O (stereo not drawn)	·	·	?	·	·	0%
COC[C@H](c1ccc(C(F)(F)F)cc1)N1CCN(C2(C)CCN(C(=O)c3c(C)ncnc3C)CC2)C[C@H]1C	·	·	?	i	·	?
CCOc1ccc(NCc2cccn2-c2nnc(N3CCC(C(=O)NCc4cccc(OC)c4)CC3)s2)cc1	·	-18%	6.5µM*	·	·	?
Cc1cc([N+](=O)[O-])nn1CC(=O)N/N=C/c1ccccc1F	28%	7%	3%	?	-18%	7%
COc1ccc2[nH]c(=O)c(CNC3CCCCC3)cc2c1	-7%	0%	-21%	i	-3%	-26%
